Assay results published in PubChem BioAssay.
A number with no mark means an inactive call. Calls of active or inactive are those of the source. Cut-off read from the data, not from the text of the source, unless noted: active = inhibition above about 44%; inactive = the rest.

Columns and labels:
[1] = biological target: Nuclear receptor coactivator 3 (Homo sapiens) (UniProt Q9Y6Q9); assay: NCOA3 GAL4-fusion reporter inhibition – cell-based, luminescence, quadruplicate, confirmation (AID 588792;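 active = mean inhibition over 43.08%, the solvent-only control mean plus 3 SD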;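 note: 0% = DMSO treated cells and 100% = gossypol at 36 µM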); conditions: HEK293 GAL4-SRC3 luciferase reporter, at 3.6 µM, stronger effect = higher value
[2] = system: transactivating tegument protein VP16 (Human herpesvirus 1), Gal4-VP16 luciferase reporter; assay: repression of VP16-driven luciferase reporter – cell-based, luminescence, high throughput, counter-screen for SRC3 inhibitor project (AID 588794; in the data active = inhibition above about 30%); conditions: mammalian cells, at 3.6 µM, stronger effect = higher value
[3] = biological target: Nuclear receptor coactivator 1 (Homo sapiens) (UniProt Q15788); assay: NCOA1 GAL4-fusion reporter inhibition – cell-based, luminescence, quadruplicate, confirmation (AID 588820;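 active = mean inhibition above 46.68%, the untreated control wells mean plus 3 SD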;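 note: 0% = DMSO wells and 100% = gossypol 36 µM treated wells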); conditions: HEK293 GAL4-SRC1 luciferase reporter, at 3.6 µM, stronger effect = higher value
[4] = repression of VP16-driven luciferase reporter – cell-based, luminescence, high throughput, counter-screen for SRC1 inhibitor project (AID 588824; in the data active = inhibition above about 25%); conditions: cell-based VP16 transactivation luciferase luminescence; at 3.6 µM; stronger effect = higher value
[5] = StAR promoter reporter inhibitors, counter-screen for LRH-1 inverse agonist project, cell-based, luminescence, high throughput (AID 651611; in the data active = inhibition above about 28%); conditions: StAR promoter luciferase reporter counterscreen, at 3.6 µM, stronger effect = higher value
[6] = biological target: Nuclear receptor subfamily 5 group A member 2 (Homo sapiens) (UniProt O00482); assay: NR5A2 activity suppression in reporter cells – cell-based, luminescence, confirmation (AID 651613; in the data active = inhibition above about 42%;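 note: HEK293T cells co-transfected with LRH-1 and StAR promoter luciferase reporter; 0% = vehicle wells and 100% = parental cells lacking receptor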); conditions: cell-based LRH-1 luciferase reporter, inverse agonism; at 3.6 µM; stronger effect = higher value
[7] = biological target: Steroidogenic factor 1 (Homo sapiens) (UniProt Q13285); assay: inverse agonism at SF1 nuclear receptor – cell-based, luminescence, high throughput, counter-screen for LRH-1 inverse agonist project (AID 651614); conditions: cell-based SF1 luciferase reporter, at 3.6 µM, stronger effect = higher value;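 note: cells cotransfected with StAR promoter reporter and SF1 expression vector; 0% = vehicle on cells with receptor and 100% = vehicle on cells lacking receptor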
[8] = compounds suppressing VP16-driven luciferase signal – cell-based, luminescence, high throughput, counter-screen for LRH-1 inverse agonist project (AID 651615; in the data active = inhibition above about 33%); conditions: Gal4-VP16 luciferase reporter cells, at 3.6 µM, stronger effect = higher value
[9] = system: transactivating tegument protein VP16 (Human herpesvirus 1); assay: compounds suppressing VP16-driven luciferase signal – cell-based, luminescence, single concentration, counter-screen for SRC2 inhibitor project (AID 652007; in the data active = inhibition above about 36%); conditions: cell-based VP16 transactivation luciferase reporter, at 8.9 µM, stronger effect = higher value
[10] = biological target: Nuclear receptor coactivator 2 (Homo sapiens) (UniProt Q15596); assay: inhibition of GAL4-SRC2 driven luciferase expression – cell-based, luminescence, HEK293, triplicate, confirmation (AID 652008;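 active = mean inhibition above 46.5%, the solvent-only control mean plus 3 SD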;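 note: 0% = DMSO-treated cells and 100% = Gossypol at 36 µM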); conditions: HEK293 GAL4-SRC2 luciferase reporter, at 8.9 µM, stronger effect = higher value

Chain of Nuclear receptor coactivator 3 (Homo sapiens) (Q9Y6Q9 whole entry, looked up, the tested form may be a part): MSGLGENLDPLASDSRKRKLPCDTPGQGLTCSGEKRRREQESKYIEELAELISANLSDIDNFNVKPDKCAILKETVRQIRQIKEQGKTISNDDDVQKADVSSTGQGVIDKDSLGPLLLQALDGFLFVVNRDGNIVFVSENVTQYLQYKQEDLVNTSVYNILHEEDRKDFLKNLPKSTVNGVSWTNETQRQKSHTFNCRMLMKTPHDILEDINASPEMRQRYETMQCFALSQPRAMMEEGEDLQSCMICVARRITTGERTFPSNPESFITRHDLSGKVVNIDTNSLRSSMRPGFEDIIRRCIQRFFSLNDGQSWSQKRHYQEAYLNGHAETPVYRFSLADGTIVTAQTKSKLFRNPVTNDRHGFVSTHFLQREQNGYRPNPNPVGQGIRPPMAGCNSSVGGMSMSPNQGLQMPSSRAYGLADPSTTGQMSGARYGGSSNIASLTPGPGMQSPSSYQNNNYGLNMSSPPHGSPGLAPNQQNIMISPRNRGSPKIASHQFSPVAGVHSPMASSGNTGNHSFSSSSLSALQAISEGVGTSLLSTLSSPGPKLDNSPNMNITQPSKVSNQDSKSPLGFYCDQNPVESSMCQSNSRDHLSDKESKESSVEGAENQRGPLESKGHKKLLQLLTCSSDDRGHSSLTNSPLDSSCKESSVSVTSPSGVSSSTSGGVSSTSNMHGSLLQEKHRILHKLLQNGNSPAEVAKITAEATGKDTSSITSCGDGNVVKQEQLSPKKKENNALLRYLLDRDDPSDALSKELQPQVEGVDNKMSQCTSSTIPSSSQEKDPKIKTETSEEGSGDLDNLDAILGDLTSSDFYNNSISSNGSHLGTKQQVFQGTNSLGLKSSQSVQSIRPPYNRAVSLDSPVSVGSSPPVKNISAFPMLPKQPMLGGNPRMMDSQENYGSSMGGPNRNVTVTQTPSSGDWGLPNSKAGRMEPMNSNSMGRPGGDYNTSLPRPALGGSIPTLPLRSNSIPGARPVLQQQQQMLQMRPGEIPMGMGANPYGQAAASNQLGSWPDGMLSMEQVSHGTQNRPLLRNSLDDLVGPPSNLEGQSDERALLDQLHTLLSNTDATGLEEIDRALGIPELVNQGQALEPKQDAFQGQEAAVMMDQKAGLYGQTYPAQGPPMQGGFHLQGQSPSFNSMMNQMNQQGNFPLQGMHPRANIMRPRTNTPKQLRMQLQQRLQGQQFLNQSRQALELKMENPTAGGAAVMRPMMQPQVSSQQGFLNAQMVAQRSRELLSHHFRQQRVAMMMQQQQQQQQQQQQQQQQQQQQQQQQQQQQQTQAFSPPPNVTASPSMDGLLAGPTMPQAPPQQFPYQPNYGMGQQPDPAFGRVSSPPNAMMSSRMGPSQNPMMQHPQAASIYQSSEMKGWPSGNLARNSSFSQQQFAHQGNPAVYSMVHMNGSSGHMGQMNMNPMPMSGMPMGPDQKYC
Chain of Nuclear receptor coactivator 1 (Homo sapiens) (Q15788 whole entry, looked up, the tested form may be a part): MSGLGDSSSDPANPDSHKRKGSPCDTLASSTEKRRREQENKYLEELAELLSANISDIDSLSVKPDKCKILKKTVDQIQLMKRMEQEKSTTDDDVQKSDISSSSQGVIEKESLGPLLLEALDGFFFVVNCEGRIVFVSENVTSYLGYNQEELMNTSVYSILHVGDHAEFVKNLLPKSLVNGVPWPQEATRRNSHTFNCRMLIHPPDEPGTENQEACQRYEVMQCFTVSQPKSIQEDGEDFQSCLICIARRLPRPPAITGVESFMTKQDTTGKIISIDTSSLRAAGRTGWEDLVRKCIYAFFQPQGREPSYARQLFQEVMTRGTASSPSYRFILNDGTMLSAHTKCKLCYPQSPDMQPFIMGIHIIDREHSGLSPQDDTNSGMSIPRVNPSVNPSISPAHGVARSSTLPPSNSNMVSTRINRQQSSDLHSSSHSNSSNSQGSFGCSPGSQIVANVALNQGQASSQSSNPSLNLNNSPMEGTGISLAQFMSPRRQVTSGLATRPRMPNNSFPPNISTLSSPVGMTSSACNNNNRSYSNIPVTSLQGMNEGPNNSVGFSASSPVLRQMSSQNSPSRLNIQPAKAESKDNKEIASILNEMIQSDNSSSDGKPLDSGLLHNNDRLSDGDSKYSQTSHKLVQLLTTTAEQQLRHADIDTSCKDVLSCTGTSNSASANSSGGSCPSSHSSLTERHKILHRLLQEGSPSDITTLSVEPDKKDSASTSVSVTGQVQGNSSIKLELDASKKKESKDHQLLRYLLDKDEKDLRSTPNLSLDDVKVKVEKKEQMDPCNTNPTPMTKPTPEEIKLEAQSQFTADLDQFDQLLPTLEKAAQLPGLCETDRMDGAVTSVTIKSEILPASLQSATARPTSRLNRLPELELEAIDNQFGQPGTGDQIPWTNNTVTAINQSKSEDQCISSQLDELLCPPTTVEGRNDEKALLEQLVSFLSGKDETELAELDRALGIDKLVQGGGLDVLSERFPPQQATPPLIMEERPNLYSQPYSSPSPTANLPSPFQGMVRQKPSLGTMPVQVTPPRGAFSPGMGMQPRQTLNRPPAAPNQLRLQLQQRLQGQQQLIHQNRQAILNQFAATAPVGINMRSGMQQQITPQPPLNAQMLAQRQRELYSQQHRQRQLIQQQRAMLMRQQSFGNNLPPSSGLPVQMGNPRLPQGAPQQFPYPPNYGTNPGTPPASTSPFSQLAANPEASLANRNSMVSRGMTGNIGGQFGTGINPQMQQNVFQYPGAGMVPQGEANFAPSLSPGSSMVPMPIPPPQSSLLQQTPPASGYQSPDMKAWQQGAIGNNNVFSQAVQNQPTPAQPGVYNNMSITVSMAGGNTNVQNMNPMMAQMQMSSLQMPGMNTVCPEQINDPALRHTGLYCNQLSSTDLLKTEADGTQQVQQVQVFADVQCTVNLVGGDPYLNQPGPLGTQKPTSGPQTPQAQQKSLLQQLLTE
Chain of Nuclear receptor subfamily 5 group A member 2 (Homo sapiens) (O00482 whole entry, looked up): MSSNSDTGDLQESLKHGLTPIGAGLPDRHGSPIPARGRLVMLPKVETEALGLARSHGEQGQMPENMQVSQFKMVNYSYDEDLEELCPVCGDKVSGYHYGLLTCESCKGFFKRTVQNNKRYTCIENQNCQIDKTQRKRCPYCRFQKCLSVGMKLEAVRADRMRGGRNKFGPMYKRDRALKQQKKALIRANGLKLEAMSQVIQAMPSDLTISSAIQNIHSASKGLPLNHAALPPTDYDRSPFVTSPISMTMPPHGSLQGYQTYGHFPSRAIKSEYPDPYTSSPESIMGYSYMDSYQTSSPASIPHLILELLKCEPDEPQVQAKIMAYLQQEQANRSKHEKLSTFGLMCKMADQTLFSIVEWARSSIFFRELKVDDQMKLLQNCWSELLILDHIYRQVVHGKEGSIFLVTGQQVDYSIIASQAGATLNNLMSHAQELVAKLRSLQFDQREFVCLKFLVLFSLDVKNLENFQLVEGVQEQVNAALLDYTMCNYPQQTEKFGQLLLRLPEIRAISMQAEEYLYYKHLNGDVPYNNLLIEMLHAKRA
Chain of Steroidogenic factor 1 (Homo sapiens) (Q13285 whole entry, looked up, the tested form may be a part): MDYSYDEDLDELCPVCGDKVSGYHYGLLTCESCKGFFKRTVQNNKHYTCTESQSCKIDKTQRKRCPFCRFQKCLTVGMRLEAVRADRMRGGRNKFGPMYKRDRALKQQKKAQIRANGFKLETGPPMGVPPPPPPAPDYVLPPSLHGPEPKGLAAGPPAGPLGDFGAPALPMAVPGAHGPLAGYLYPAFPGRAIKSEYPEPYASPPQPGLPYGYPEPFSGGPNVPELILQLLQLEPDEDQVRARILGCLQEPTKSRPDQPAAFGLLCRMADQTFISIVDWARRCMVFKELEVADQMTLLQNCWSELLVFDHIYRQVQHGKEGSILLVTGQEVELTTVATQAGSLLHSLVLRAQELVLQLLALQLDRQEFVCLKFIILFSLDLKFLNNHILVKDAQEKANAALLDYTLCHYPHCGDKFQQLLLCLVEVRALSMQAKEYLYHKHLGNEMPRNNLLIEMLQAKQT

| Structure (SMILES) | inhibition [1] | inhibition [2] | inhibition [3] | inhibition [4] | inhibition [5] | inhibition [6] | inhibition [7] | inhibition [8] | inhibition [9] | inhibition [10] |
| --- | --- | --- | --- | --- | --- | --- | --- | --- | --- | --- |
| S=C(NCCCCN(Cc1ccc(Cl)cc1)c1ccc(Br)cn1)NCCCc1cnc[nH]1 | 93.1% (active) | 72.5% (active) | 76.5% (active) | 60.9% (active) | 90.1% (active) | 103% (active) | 96.7% (active) | 86.5% (active) | 23.1% | 54.5% (active) |
| Oc1ccc(CCNc2ncnc3ccc(Cl)cc23)cc1 | 64.9% (active) | 61.6% (active) | 60.8% (active) | 62% (active) | 43.6% (active) | 70.5% (active) | 68.7% (active) | 78.6% (active) | 26.7% | 65.6% (active) |
| N#Cc1c(NC(=O)CSc2ncn[nH]2)sc2c1CCCCC2 | 51.8% (active) | 65.9% (active) | 28.3% | 59% (active) | 29.9% (active) | 62.8% (active) | 50.1% (active) | 60.7% (active) | 87.6% (active) | 88% (active) |
| OCC1OC(n2ccc3c(NO)ncnc32)C(O)C1O (stereo not given) | 93.2% (active) | 88.2% (active) | 48.2% (active) | 87.4% (active) | 93.5% (active) | 108% (active) | 97% (active) | 96% (active) | 53.9% (active) | 51.5% (active) |
| O=C(NCCc1ccccc1)c1ccc2c(c1)OCCCO2 | 68.3% (active) | 67.7% (active) | 31.9% | 53.5% (active) | 75.5% (active) | 62.5% (active) | 78.5% (active) | 66.5% (active) | 78.8% (active) | 87.7% (active) |
| Cc1ccc(C(=O)N/N=C/c2c(O)ccc3ccccc23)cn1 | 65.9% (active) | 62.9% (active) | 58.7% (active) | 75.4% (active) | 84.8% (active) | 102% (active) | 89.9% (active) | 83.8% (active) | -4.97% | 33.4% |
| O=C(CCCN1C(=O)S/C(=C\c2ccccc2)C1=O)NNC(=O)c1ccccc1O | 66% (active) | 58.7% (active) | 54.6% (active) | 53.3% (active) | 54.9% (active) | 64% (active) | 53.8% (active) | 63.8% (active) | 89.2% (active) | 92.8% (active) |
| CC1(C)N=C(N)N=C(N)N1c1ccc(CCCCc2ccccc2)cc1 | 31.1% | 68.2% (active) | 60.1% (active) | 66% (active) | 63.7% (active) | 89.9% (active) | 85.7% (active) | 80.6% (active) | 26.9% | 29.4% |
| CC(C)CCCCCCCCCCCCC(=O)NCC(=O)NC1C(C)OC(Nc2ncnc3nc[nH]c23)C(O)C1O (stereo not given) | 98.9% (active) | 98.8% (active) | 96.6% (active) | 98.8% (active) | 94.7% (active) | 111% (active) | 97.7% (active) | 95.8% (active) | 76.9% (active) | 72.2% (active) |
| CNc1cccnc1C=NNC(N)=S | 71.3% (active) | 40.5% (active) | 58.5% (active) | 17.9% | 25.3% | 57.8% (active) | 52.1% (active) | 30.4% | -4.08% | 9.84% |
| CCCCCCCC/C=C\CCCCCCCC(=O)NCCc1ccc(O)c(O)c1 | 22% | -11.3% | -70% | -11.4% | -4.3% | -29.9% | 4.21% | -16.1% | 1.26% | 21% |
| O=C(NCCc1ccccc1)c1ccc2c(c1)OCCO2 | 41.6% | 11.9% | -81.6% | 0.41% | 29.6% (active) | -10.6% | 42% | 7.34% | 44.1% (active) | 77.7% (active) |
| COC(=O)Cc1ccc(NC(=O)c2ccc(C(C)(C)C)cc2)cc1 | 55.9% (active) | 40.7% (active) | 43.4% | 44.8% (active) | 54.3% (active) | 76.9% (active) | 67.3% (active) | 50.8% (active) | 21.1% | 92.9% (active) |
| O=C(CCCN1C(=O)/C(=C/c2ccccc2Cl)SC1=S)NNC(=O)c1ccccc1Cl | 58% (active) | 31.3% (active) | 40% | 40.9% (active) | 54.6% (active) | 55.1% (active) | 46.8% (active) | 45% (active) | 80.7% (active) | 87.5% (active) |
